This is an account of results in PubChem BioAssay AID1850 (Southern Research Specialized Biocontainment Screening …, 2009).

Molecules are shown by their SMILES. About 1,000 (0.32%) of roughly 310,000 compounds were called active. No rule for the calls is given here. Only a sample is shown. Results with a measured potency or affinity are listed apart.

This assay can be described thus: PhoP regulon inhibitors, Salmonella typhi PhoP promoter GFP reporter, confirmatory (AID 1850).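 Also: 0% = induced wells with vehicle and 100% = uninduced wells.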 As to conditions: fluorescence, 4 h, at 50 µM, stronger effect = higher value.
In the case of `CC1CCCCC12NC(=O)N(CC(=O)NCc1ccc3c(c1)OCO3)C2=O` (stereo not given), the inhibition (commonly the relative decrease from the control value, in per cent) is 5.06% (inactive). The figure for `N#Cc1cc2c(nc1SCC(=O)O)CCCCC2` is 9.95% (inactive); for `CCn1cc(C(=O)NCc2cccc(F)c2)c(=O)c2cc(F)c(N3CCN(C(=O)c4ccco4)CC3)cc21` it is -0.01% (inactive); for `CCN(CC)CCNC(=O)c1cn(CC)c2cc(N3CCN(C(=O)c4ccco4)CC3)c(F)cc2c1=O` it is 5.87% (inactive). The figure for `CCn1cc(C(=O)NCC(C)C)c(=O)c2cc(F)c(N3CCN(C(=O)c4ccco4)CC3)cc21` is 1.03% (inactive); for `CCn1cc(C(=O)NCc2ccccc2)c(=O)c2cc(F)c(N3CCN(C(=O)c4ccco4)CC3)cc21` it is -5.58% (inactive); for `CCN(CC)CCNC(=O)c1cn(CC)c2cc(N3CCN(C)CC3)c(F)cc2c1=O` it is -0.07% (inactive). The same measure for `CCn1cc(C(=O)NCCC(C)C)c(=O)c2cc(F)c(N3CCN(C)CC3)cc21`: 5.29% (inactive). In the case of `CCCNC(=O)c1cn(CC)c2cc(N3CCN(C(=O)c4ccco4)CC3)c(F)cc2c1=O`, the inhibition is 1.38% (inactive).

Regarding `CCCCNC(=O)c1cn(CC)c2cc(N3CCN(C)CC3)c(F)cc2c1=O`, the inhibition is -13.3% (inactive). The figure for `COc1ccc(C(C)NC(=O)Cc2cccs2)cc1` (stereo not given) is 1.87% (inactive).

With `O=C(Nc1nnc(Cc2ccccc2F)s1)c1ccccc1Cl`, the inhibition is -2.4% (inactive). The figure for `O=C(COC(=O)C1CCN(c2ccc(C(F)(F)F)cn2)CC1)NCc1ccc(F)cc1` is 2.12% (inactive); for `CC(Oc1ccccc1)C(=O)Nc1ccc(S(=O)(=O)Nc2nccs2)cc1` (stereo not given) it is -2.94% (inactive).

As for `COC(=O)c1c(C(=O)OC)c(-c2ccc(OC)cc2)n2c1CS(=O)(=O)C2`, the inhibition was -2.28% (inactive). The same measure for `CCOc1ccccc1N(CC(=O)N1CCOCC1)S(=O)(=O)c1ccccc1`: 11.6% (inactive); for `CCOc1ncccc1C(=O)Nc1cccc(Cl)c1Cl`: -6.65% (inactive). The figure for `COC(=O)c1ccc(C)c(NC(=O)CCc2cc(OC)c(OC)c(OC)c2)c1` is 8.83% (inactive).

With `COc1cc(/C=N/NC(=O)c2ccncc2)cc(OC)c1OC`, the inhibition was 6.9% (inactive). The same measure for `COc1cccc(C(O)c2cnc(C(C)C)n2C)c1` (stereo not given): 5.41% (inactive); for `CCCC(=O)Nc1c2c(nn1-c1ccc(F)cc1)CS(=O)(=O)C2`: -3.29% (inactive); for `CCn1cc(C(=O)NN)c(=O)c2cc(F)c(N3CCOCC3)cc21`: -10.2% (inactive). Consider `CCCCNC(=O)c1cn(CC)c2cc(N3CCN(C(=O)c4ccco4)CC3)c(F)cc2c1=O`, for which the inhibition is -5.26% (inactive). Take `CCn1cc(C(=O)NCC2CCCO2)c(=O)c2cc(F)c(N3CCN(C)CC3)cc21` (stereo not given): the inhibition is 1.91% (inactive). The same measure for `CCn1cc(C(=O)N[C@H](C)c2ccccc2)c(=O)c2cc(F)c(N3CCN(C)CC3)cc21`: 2.31% (inactive); for `CCn1cc(C(=O)NCCCO)c(=O)c2cc(F)c(N3CCN(C)CC3)cc21`: 6.73% (inactive); for `CCn1cc(C(=O)NN)c(=O)c2cc(F)c(N3CCN(C)CC3)cc21`: 3.76% (inactive). Turning to `CCCCCCNC(=O)c1cn(CC)c2cc(N3CCN(C)CC3)c(F)cc2c1=O`, the inhibition was -4.8% (inactive). For `Cc1cccn2c(=O)c(C(=O)NCCCN3CC(C)CC(C)C3)c(O)nc12` (stereo not given), the inhibition was 0.48% (inactive). As for `COc1cccc2cc(C(=O)OCC(=O)NCc3ccc4c(c3)OCO4)c(=O)oc12`, the inhibition is 7.88% (inactive). As to `CS(=O)(=O)N1CCN(c2ccccc2NC(=S)NC(=O)c2cccs2)CC1`, the inhibition is -10.5% (inactive).

With `N#CCSc1nccc(/C=C/c2ccccc2)n1`, the inhibition was 6.91% (inactive).

On to `O=C(O)C[C@H]1c2cc(F)ccc2S(=O)(=O)N1C1CCCC1`, for which the inhibition was -2.28% (inactive).

In the case of `CC(=O)Nc1ccccc1N(C)S(=O)(=O)c1ccc(C)cc1`, the inhibition is -1.46% (inactive). The same measure for `Cn1c(=O)n(C)c2cc([N+](=O)[O-])c(N3CCN(C(=O)c4ccc(Cl)cc4)CC3)cc21`: -4.31% (inactive); for `CCCc1cc(=O)n2[nH]c(C)nc2n1`: 18.9% (inactive). The figure for `Cc1ccc(O)c(C(=O)CC(=O)c2cccc(F)c2)c1` is 8.82% (inactive); for `Cc1ccc(C(=O)CC(=O)c2cccc(F)c2)c(O)c1` it is 5.16% (inactive). The figure for `Cc1cccc(C(=O)CC(=O)c2cc(Cl)ccc2O)c1` is 1.32% (inactive); for `Cc1cc(C)c(C(=O)CC(=O)c2ccccc2Cl)c(O)c1` it is 11.6% (inactive); for `O=C(CC(=O)c1ccccc1O)c1ccc(F)cc1` it is 3.76% (inactive). As for `Cc1ccc(C(=O)CC(=O)c2cc(Cl)ccc2O)cc1`, the inhibition was -2.62% (inactive). For `CC(CC(=O)NCc1ccco1)S(=O)(=O)c1ccc2c(c1)CCN2C(=O)C1CC1` (stereo not given), the inhibition was -3.2% (inactive).

On to `O=c1c(C/C=C/c2ccccc2)c(O)ccn1CCc1c[nH]c2ccccc12`, for which the inhibition is 4.16% (inactive). Turning to `CCOCCOC(NC(=O)c1ccccc1)(C(F)(F)F)C(F)(F)F`, the inhibition is -1.49% (inactive). `CCOC(=O)CSc1nc(Nc2ccc3c(c2)OCO3)c2ccccc2n1`: the inhibition is -1.83% (inactive). The figure for `O=C(COc1ccc(Br)cc1CNCCCN1CCOCC1)Nc1ccccc1` is -6.17% (inactive); for `COc1cccc(-c2nc(N)nc(SC)c2C#N)c1` it is 5.06% (inactive); for `CC(C)n1c(CN2CCN(C)CC2)nc2c1c(=O)n(C)c(=O)n2C` it is 2.65% (inactive). The same measure for `O=c1[nH]c(C2CCN(S(=O)(=O)c3ccccc3)CC2)nc2c1nnn2Cc1ccc2c(c1)OCCO2`: -22.2% (inactive); for `OCC1(Cc2ccc(F)cc2)CCCN(CCc2ccccc2)C1` (stereo not given): 0.44% (inactive). The same measure for `CCOc1ccccc1NC(=O)c1ccc2c(c1)C(=O)N(CC1CCCO1)C2=O` (stereo not given): -5.65% (inactive). Consider `Cc1cccc(NC(=O)Nc2ccncc2)c1`, for which the inhibition is 16.9% (inactive). The same measure for `O=C(Nc1ccc(C2=NCCN2)cc1)c1ccc(Cl)c(C(=O)Nc2ccc(C3=NCCN3)cc2)c1`: 1.21% (inactive); for `C/C(CC(=O)Nc1cc(C)ccn1)=N\NC(=O)c1ccncc1`: 3.7% (inactive); for `CCOC(=O)Cn1c(=N)n(CCOc2cccc(C)c2)c2ccccc21`: -0.323% (inactive). The same measure for `CCOC(=O)Cn1c(=N)n(CCOc2ccc(OC)cc2)c2ccccc21`: 10.3% (inactive); for `O=C(NCc1ccccn1)C1CN(S(=O)(=O)c2ccccc2)CCN1S(=O)(=O)c1ccccc1` (stereo not given): 1.61% (inactive).

On to `Cc1sc2ncnc(SCC(=O)N3CCCC(C(F)(F)F)C3)c2c1C` (stereo not given), for which the inhibition is 8.83% (inactive). The figure for `Cc1cc(OCC(=O)N2CCC[C@@H]2C(=O)O)c2c(C)c(C)c(=O)oc2c1` is 5.08% (inactive); for `O=C(Nc1ncc([N+](=O)[O-])s1)C1CC(=O)N(c2ccc(F)cc2)C1` (stereo not given) it is 13% (inactive); for `O=C1CCCN1c1ncc(S(=O)(=O)c2ccc([N+](=O)[O-])cc2)s1` it is 0.41% (inactive).

As to `O=C(CCc1nnc2ccc(N3CCCCC3)nn12)NCc1ccco1`, the inhibition is -3.14% (inactive).

In the case of `Cc1cc(C)c2nc(N(CCCN(C)C)C(=O)c3ccc(S(=O)(=O)N4CC(C)OC(C)C4)cc3)sc2c1` (stereo not given), the inhibition is 7.15% (inactive). The same measure for `O=C1CC(c2ccco2)Sc2ccccc2N1` (stereo not given): -2.22% (inactive). The same measure for `O=C1NC(c2ccco2)Nc2ccccc21` (stereo not given): -3.49% (inactive); for `O=C1CC(c2ccccc2)CC(=O)C1=CN1CCCC1` (stereo not given): -0.41% (inactive). The same measure for `CC(=O)NC(=S)NNC(=O)CCc1ccccc1`: -2.11% (inactive). Turning to `COCCCNC(=S)NNC(=O)c1csc(C)n1`, the inhibition is 3.64% (inactive). The same measure for `COCCCNC(=S)NNC(=O)c1cccnc1`: 1.9% (inactive).

Regarding `Cc1ccc(C(=O)NC(=S)NNC(=O)c2ccccc2)cc1`, the inhibition was 19.1% (inactive). The same measure for `Cc1ccc(C(=O)NNC(=S)NC(=O)c2ccc(Cl)cc2)cc1`: 6.07% (inactive); for `CC(=O)NNC(=S)NC(=O)c1ccc(C)cc1`: 9.68% (inactive); for `CC(=O)NNC(=S)NC(=O)c1cccc([N+](=O)[O-])c1`: 5.04% (inactive). The figure for `O=C(CCc1ccccc1)NNC(=S)NC(=O)c1ccc(Cl)cc1` is 10.2% (inactive); for `CC(C)CN(Cc1cc(=O)oc2cc3c(cc12)CCCC3)CC(C)C` it is 3.63% (inactive).

Regarding `CCOc1ncccc1C(=O)OCCN1C(=O)c2ccccc2C1=O`, the inhibition is 7.33% (inactive). For `O=C(NNS(=O)(=O)c1ccccc1)c1cccc([N+](=O)[O-])c1`, the inhibition is -3.37% (inactive).

Regarding `Cc1ccc(S(=O)(=O)NCc2cccnc2)c(C)c1`, the inhibition was 0.7% (inactive). The figure for `COc1ccc(-c2nc3n(c(=O)c2C#N)CCS3)cc1` is 2% (inactive); for `CCCNS(=O)(=O)c1cc2c3c(c1)C(C)C(=O)N3CCC2` (stereo not given) it is 8.86% (inactive). The same measure for `CC(=O)c1ccc(NC(=S)N2CCN(CCO)CC2)cc1`: 5.45% (inactive).

As for `Cc1cc(C)c(C(N)=O)c(NCCc2ccccc2)n1`, the inhibition was -2.71% (inactive). The same measure for `c1ccc(-c2nnc(CSc3nc4ccccc4[nH]3)o2)cc1`: -20.5% (inactive). The same measure for `CC1CCCCN1C(=O)c1ccc(NC(=O)c2ccccc2Cl)cc1` (stereo not given): 3.28% (inactive); for `O=C(NC(=S)NNC(=O)c1ccccc1O)c1ccccc1`: 4.34% (inactive); for `O=C(CCc1ccccc1)NNC(=O)c1ccccc1Cl`: 3.05% (inactive).

With `O=C(NNC(=S)Nc1ccccc1)c1ccc(O)cc1`, the inhibition is 9.42% (inactive). Consider `O=C(CCc1ccccc1)NNC(=O)CCc1ccccc1`, for which the inhibition was -2.48% (inactive). The figure for `c1ccc(C[C@H]2CNCCN2CC2(c3ccccc3)CC2)cc1` is -6.5% (inactive). The figure for `Cc1cc2oc(C(=O)NCc3ccccc3)cc(=O)c2cc1C` is -12.8% (inactive); for `CC1=NNC(=O)/C1=C\c1cn(-c2ccccc2)nc1-c1ccccc1` it is 10.4% (inactive); for `CC1=C(C(=O)Nc2ccc(C)cc2C)C(c2cccs2)NC(=S)N1` (stereo not given) it is 2.73% (inactive).

On to `O=C(Nc1ccc(Cl)cc1)N1CCCN(Cc2ccc(F)cc2)C1`, for which the inhibition was 0.26% (inactive). The figure for `O=C(Nc1ccccc1)N1CCCN(Cc2ccccc2F)C1` is 14% (inactive).
